Measurements as given in PubChem BioAssay (NCI).
The panel holds about 83,000 compounds, 20% with a hit somewhere; the sample as a whole holds those more often.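 The endpoint reported here, percent growth, reads 100 for growth as untreated, 0 for no net growth and -100 for all cells dead.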 A number with no mark means an inactive call. Calls of active or inactive are those of the source. How the source made its calls: active means growth percent below 10; inactive means the rest.

Columns and labels:
Assay in all cases: NCI-60 one-dose screen, 48 h (100 = growth as untreated, 0 = no growth, -100 = all killed)
Conditions in all cases: 10 µM
[1] = tested on: HT29 colon
[2] = tested on: SNB-75 CNS
[3] = tested on: SNB-19 CNS
[4] = tested on: U251 CNS
[5] = tested on: PC-3 prostate
[6] = tested on: SK-MEL-5 melanoma
[7] = tested on: UACC-62 melanoma
[8] = tested on: LOX IMVI melanoma
[9] = tested on: SK-MEL-28 melanoma
[10] = tested on: SK-MEL-2 melanoma
[11] = tested on: SN12C renal
[12] = tested on: UO-31 renal
[13] = tested on: ACHN renal
[14] = tested on: CAKI-1 renal
[15] = tested on: A498 renal
[16] = tested on: CCRF-CEM leukemia
[17] = tested on: MOLT-4 leukemia
[18] = tested on: SR leukemia
[19] = tested on: TK-10 renal

COc1cc(-c2cc(-c3cc4c([nH]c5ccccc54)c(-c4cc(OC)c(OC)c(OC)c4)n3)cc(-c3ccccc3)n2)cc(OC)c1OC
growth [1]: 44.4% | growth [2]: 36.2% | growth [3]: 66% | growth [4]: 62.1% | growth [5]: 48.3% | growth [6]: 40.1% | growth [7]: 40% | growth [8]: 59.5% | growth [9]: 62.5% | growth [10]: 46% | growth [11]: 54.6% | growth [12]: 36.9% | growth [13]: 62.8% | growth [14]: 32.9% | growth [15]: 54.5% | growth [16]: 37.9% | growth [17]: 18.5% | growth [18]: 16.7%

COc1cc(C(=O)N2CCN(c3ccccc3OC)CC2)c(N)cc1OCCCN1CCN(c2ccccc2OC)CC1
growth [1]: 98.2% | growth [2]: 104% | growth [3]: 104% | growth [4]: 96.6% | growth [5]: 69% | growth [6]: 44.4% | growth [7]: 79.4% | growth [8]: 78.8% | growth [9]: 119% | growth [10]: 83.2% | growth [11]: 98.6% | growth [12]: 62.4% | growth [19]: 113% | growth [13]: 88.8% | growth [15]: 117% | growth [16]: 4.33% (active) | growth [17]: 53.8% | growth [18]: 67.7%

CCCCOC(=O)Oc1ccc(C(=O)Oc2ccc(OCC)cc2)cc1
growth [1]: 108% | growth [2]: 111% | growth [3]: 102% | growth [4]: 88.9% | growth [5]: 93.2% | growth [6]: 102% | growth [7]: 104% | growth [8]: 96.3% | growth [9]: 109% | growth [10]: 112% | growth [11]: 95.3% | growth [12]: 85.6% | growth [19]: 117% | growth [13]: 90.2% | growth [14]: 87.1% | growth [16]: 8.77% (active) | growth [17]: 111% | growth [18]: 107%

CSc1nc(=O)n(Cc2ccc(Cl)cc2)c(=O)[nH]1
growth [1]: 109% | growth [2]: 74.6% | growth [3]: 108% | growth [4]: 94.6% | growth [5]: 101% | growth [6]: 110% | growth [7]: 112% | growth [8]: 96.8% | growth [9]: 107% | growth [10]: 116% | growth [11]: 107% | growth [12]: 112% | growth [13]: 103% | growth [14]: 112% | growth [15]: 103% | growth [16]: 100% | growth [17]: 105% | growth [18]: 95.5%

Nc1nc(-c2ccccc2Cl)cc(-c2ccc(Cl)cc2Cl)n1
growth [1]: 36.6% | growth [2]: 30.5% | growth [3]: 78.1% | growth [4]: 65% | growth [5]: 74.2% | growth [6]: 75.2% | growth [7]: 63.1% | growth [8]: 55.4% | growth [9]: 88% | growth [10]: 96.3% | growth [11]: 79.6% | growth [12]: 62.5% | growth [13]: 86% | growth [14]: 68% | growth [15]: 53.7% | growth [16]: 57.5% | growth [17]: 52.6% | growth [18]: 25.4%

CCOC(=O)CNC(=O)CCCCSc1ncnc2nc[nH]c12
growth [1]: 103% | growth [2]: 95.3% | growth [3]: 109% | growth [4]: 106% | growth [5]: 91% | growth [6]: 93.4% | growth [7]: 94.9% | growth [8]: 102% | growth [9]: 110% | growth [10]: 97.6% | growth [11]: 99% | growth [12]: 96.5% | growth [19]: 158% | growth [13]: 104% | growth [14]: 96.1% | growth [16]: 113% | growth [17]: 101% | growth [18]: 90.6%

COc1cc(CNCCCCCCN2C(=O)c3cccc4cccc(c34)C2=O)ccc1O
growth [1]: 26.9% | growth [2]: 67.1% | growth [3]: 84.3% | growth [4]: 65.9% | growth [5]: 51.4% | growth [6]: 10.6% | growth [7]: 80.5% | growth [8]: 36.3% | growth [9]: 18.7% | growth [10]: 120% | growth [11]: 70.5% | growth [12]: 23.8% | growth [19]: 85.4% | growth [13]: 63.7% | growth [16]: 45.4% | growth [17]: 49.2% | growth [18]: 0.634% (active)

C#Cc1ccc(-n2c(/C=C/c3ccc4ccccc4n3)nc3ncccc3c2=O)cc1
growth [1]: -61.4% (active) | growth [2]: -59.2% (active) | growth [3]: -0.995% (active) | growth [4]: -57.6% (active) | growth [5]: -28.6% (active) | growth [6]: -98.2% (active) | growth [7]: -65.3% (active) | growth [8]: -50.8% (active) | growth [9]: -52.8% (active) | growth [10]: -67% (active) | growth [11]: -15% (active) | growth [12]: -91.7% (active) | growth [19]: -44.4% (active) | growth [13]: 2.7% (active) | growth [14]: -20.5% (active) | growth [16]: -15.1% (active) | growth [17]: -7.6% (active) | growth [18]: -17.9% (active)
